For 29 compounds, Inhibition results are on record in ChEMBL document CHEMBL1157539, “Thousands of chemical starting points for antimalarial lead identification” (Nature, 2010).

Common to all, as to format: functional
The subject of assay [1] is Plasmodium falciparum. The assay can be described thus: GSK_TCMDC: Inhibition of Plasmodium falciparum 3D7 in whole red blood cells, using parasite LDH activity as an index of growth. Test compounds present at 2uM.
The subject of assay [2] is Plasmodium falciparum. The experiment in a line: GSK_TCMDC: Inhibition of Plasmodium falciparum Dd2 in whole red blood cells, using parasite LDH activity as an index of growth. Test compounds present at 2uM.
The next assay relates to HepG2. The experiment in a line: GSK_TCMDC: Percent inhibition of human HepG2 cell line. Test compounds present at 10uM.

The Inhibition is how much of the control response was suppressed. The low end stands for little suppression, the high end for strong suppression. `O=C(Cc1c[nH]cn1)Nc1ccc(-c2ccc(-c3nc4ccccc4[nH]3)s2)cc1`: the figures for the Inhibition with Plasmodium falciparum [1], with Plasmodium falciparum [2] and in the assay with HepG2 were 90%, 34% and 44%, respectively.
The corresponding values for `Cc1cnc(NCCc2ccc(F)cc2)nc1NCCC(=O)Nc1ccccc1.O=C(O)C(F)(F)F` are 89%, 17% and 3%.
As to `O=C(N[C@H]1CCN(Cc2ccc(OC3CCN(Cc4ccccc4)CC3)cc2)C1)c1ccc(Cl)c(Cl)c1.O=C(O)C(F)(F)F`, the Inhibition in the assay with Plasmodium falciparum [1] is listed as 90%; with Plasmodium falciparum [2], 6%; in the assay with HepG2, 37%.
On the same counts, the results for `Cc1cc(N(C)CCCN2CCCCC2)nc(Nc2ccc(Cl)cc2)n1.Cl` are 100%, 82% and 7%.
On the same counts, the results for `CCN(CC)Cc1ccc2c(=O)cc(CCc3cccc(F)c3F)n(CC(=O)N(Cc3ccc(-c4ccc(C(F)(F)F)cc4)cc3)C(C)C)c2c1.O=C(O)C(O)C(O)C(=O)O` are 100%, 63% and 82%.
On the same counts, the results for `Cc1[nH]c(C)c(-c2ccc(OCc3cc(C(F)(F)F)cc(C(F)(F)F)c3)nc2)c(=O)c1Br` are 98%, 96% and 28%.
Consider `O=C(Nc1ccc2c(c1)OCO2)NC1CCN(c2ccnc(Nc3ccc(F)cc3)n2)C1` (configuration not stated), for which the Inhibition with Plasmodium falciparum [1] is listed as 100%; in the assay on Plasmodium falciparum [2] it was 89%; in the assay on HepG2, 5%.
The corresponding values for `N#CC(NC(=O)C=Cc1ccccc1)c1ccccc1` (configuration not stated) are 95%, 3% and 3%.
On the same counts, the results for `CC(C)(C)c1nn(-c2ccccc2)c2[nH]c(=O)c(CNCc3ccccc3)cc12` are 90%, 91% and 5%.
The corresponding values for `O=C(/C=C/c1ccc(Cl)c(Cl)c1)NCCCCCN1CCCC(c2c[nH]c3ccccc23)C1` (configuration not stated) are 99%, 22% and 25%.
For the compound `COc1ccc(CCN(C)CCOc2ccc(NC(=O)c3cccc4c(=O)c5cc(SC)ccc5[nH]c34)cc2)cc1OC`, the Inhibition in the assay on Plasmodium falciparum [1] turned out to be 97%; in the assay on Plasmodium falciparum [2] it was 82%; in the assay on HepG2 it was 52%.
The corresponding values for `Cc1cc(CNC(c2ccccc2)C2CCC2)cc(C)c1O` (configuration not stated) are 94%, 48% and 78%.
As for `CCN1CCC(N(Cc2ccc(-c3ccc(C(F)(F)F)cc3)cc2)C(=O)CCCCn2c(CCc3cccc(F)c3F)nc(=O)c3ccccc32)CC1`, the figures for the Inhibition in the assay with Plasmodium falciparum [1], with Plasmodium falciparum [2] and with HepG2 were 90%, 77% and 54%, respectively.
For `CCCC1(C)CSc2ccccc2C(c2ccccc2)N1` (configuration not stated), the results for the Inhibition with Plasmodium falciparum [1], in the assay on Plasmodium falciparum [2] and in the assay with HepG2 were 87%, 2% and 60%, respectively.
On the same counts, the results for `Cc1ccccc1CN1CCCN(Cc2ccc(C(=O)Nc3ccc(C(C)(C)C)cc3)cc2)CC1.O=C(O)C(F)(F)F` are 89%, 5% and 52%.
The corresponding values for `CC(C)CCNCC(O)Cn1c2ccc(Cl)cc2c2cc(Cl)ccc21` (configuration not stated) are 99%, 99% and 36%.
On the same counts, the results for `COc1ccc2nccc([C@@H](O)CN3CCC(NC(=O)Cn4nc(-c5ccc(C(F)(F)F)cc5)ccc4=O)CC3)c2c1` are 100%, 90% and 12%.
In the case of `CCCc1ccc(-c2csc(NC(=O)c3ccc([N+](=O)[O-])o3)n2)cc1`, the Inhibition in the assay on Plasmodium falciparum [1] was 85%; with Plasmodium falciparum [2], 13%; in the assay on HepG2, 72%.
On the same counts, the results for `COC(=O)c1noc(C)c1I` are 99%, 2% and 5%.
On the same counts, the results for `CCNc1cc(-c2cccc(OC)c2)nc(Nc2ccc(F)cc2)n1` are 87%, 23% and 11%.
As to `CN1CCCC(CN2CCN(Cc3ccc(-c4ccc(-c5nc6ccccc6[nH]5)s4)cc3)CC2)C1.O=C(O)C(F)(F)F` (configuration not stated), the results for the Inhibition in the assay on Plasmodium falciparum [1], in the assay with Plasmodium falciparum [2] and in the assay on HepG2 were 100%, 100% and 57%, respectively.
For the compound `Cc1onc(-c2c(Cl)cccc2Cl)c1C(=O)NC1=NC(C)(C)ON1c1ccccc1`, the values for the Inhibition in the assay on Plasmodium falciparum [1], in the assay with Plasmodium falciparum [2] and with HepG2 were 97%, 36% and 6%, respectively.
On the same counts, the results for `Fc1cccc(Nc2nc(NCc3ccc(Cl)c(Cl)c3)nc(Nc3cccc(F)c3)n2)c1` are 99%, 7% and 0%.
The corresponding values for `Cc1cccc(-c2nc(Nc3ccncc3)c3cc(N(C)C)ccc3n2)n1` are 98%, 63% and 5%.
As to `O=C(c1cccs1)N1N=C(c2cccs2)CC1c1cccc([N+](=O)[O-])c1` (configuration not stated), the Inhibition with Plasmodium falciparum [1] came to 95%; in the assay on Plasmodium falciparum [2], 27%; in the assay on HepG2, 5%.
The corresponding values for `Cc1ccc(S(=O)(=O)NC(=N)NC(N)=O)cc1` are 94%, 2% and 26%.
Regarding `COc1ccc2[nH]c(C)cc(=NN=Cc3cccc(Cl)c3)c2c1`, the Inhibition is 100% in the assay on Plasmodium falciparum [1], 100% in the assay with Plasmodium falciparum [2] and 13% with HepG2.
On to `CCN(CCCN1CCCCC1)c1cc(C)nc(Nc2ccc(C)c(C)c2)n1.O=C(O)C(F)(F)F`, for which the Inhibition in the assay on Plasmodium falciparum [1] is 100%; in the assay with Plasmodium falciparum [2], 60%; with HepG2, 30%.
In the case of `CN(C)c1ccc(CN2CCCC(CNC(=O)c3ccc(-c4cccc(C(F)(F)F)c4)s3)C2)cc1.O=C(O)C(F)(F)F` (configuration not stated), the Inhibition stood at 89% in the assay on Plasmodium falciparum [1], 37% with Plasmodium falciparum [2] and 32% in the assay on HepG2.
